The values that follow come from PubChem BioAssay (NCI).

Test systems include NCI-H23 lung; NCI-H226 lung; NCI-H322M lung; HOP-62 NSCLC; NCI-H460 lung; HOP-92 NSCLC; NCI-H522 lung; A549/ATCC NSCLC; 786-0 renal; COLO 205 colon; DU-145 prostate; MALME-3M melanoma; MDA-MB-231 breast; RXF 393 renal; SF-268 CNS; SF-295 CNS; SF-539 CNS; UACC-257 melanoma; M14 melanoma; K-562 leukemia.
Assay in all cases: NCI-60 one-dose screen, 48 h (100 = growth as untreated, 0 = no growth, -100 = all killed)
What all share (details): 10 µM unless noted

Molecules are shown by their SMILES. About 83,000 compounds went through this panel and 20% of them were active in at least one assay; those are over-represented in the sample as a whole.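 For each line, cells grew in 96-well plates with the test compound present at a single concentration for 48 hours.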 Unmarked numbers belong to inactive results. Calls of active or inactive are those of the source. The calls were made as follows: active = growth percent below 10; inactive = the rest.

With `Clc1nc(Nc2ccccc2)nc(Nc2ccccc2)n1`, the growth with NCI-H23 lung was 103%; in the test with NCI-H226 lung, 91.2%; in the test on NCI-H322M lung, 96.3%; with HOP-62 NSCLC it was 81.5%; in the test with NCI-H460 lung, 109%; in the test with HOP-92 NSCLC, 77.9%. Besides, the growth is 83.8% with NCI-H522 lung; 104% in the test on A549/ATCC NSCLC; 84.4% in the test on 786-0 renal; 108% in the test on COLO 205 colon; 101% in the test with DU-145 prostate; 111% in the test with MALME-3M melanoma. Moreover, the growth in the test on MDA-MB-231 breast is 88.8%; with RXF 393 renal, 117%; with SF-268 CNS it was 103%; in the test on SF-295 CNS it was 100%; in the test on SF-539 CNS it was 100%; with UACC-257 melanoma, 130%. Also, the growth in the test on M14 melanoma was 118%.

`CC(C)Cc1ccc(C(C)C(=O)NCc2ccc(Cn3c(=O)sn(-c4ccc(Cl)cc4)c3=O)cc2)cc1` (stereo not given): the growth in the test with NCI-H23 lung was 85.6%; in the test on NCI-H226 lung it was 82.6%; in the test with NCI-H322M lung it was 90.2%; in the test with HOP-62 NSCLC, 85.7%; with NCI-H460 lung, 61.1%; in the test on HOP-92 NSCLC, 75.7%. Further, the growth in the test with NCI-H522 lung is 91.9%; in the test on A549/ATCC NSCLC, 75.4%; in the test on 786-0 renal, 85.3%; with COLO 205 colon, 74%; in the test with DU-145 prostate it was 84.4%; with MALME-3M melanoma it was 79.2%. Moreover, the growth in the test with MDA-MB-231 breast was 66.1%; in the test on SF-268 CNS it was 79.9%; in the test with SF-295 CNS, 80.9%; in the test on SF-539 CNS, 63%; in the test on UACC-257 melanoma it was 81.1%; with M14 melanoma, 84.7%.

With `CN1CCN(C(=O)[C@]2(C)CC[C@]3(C)CC[C@]4(C)C(=CC(=O)[C@@H]5[C@@]6(C)CCC(=O)NC(C)(C)[C@@H]6CC[C@]54C)[C@@H]3C2)CC1`, the growth in the test on NCI-H23 lung was 100%; in the test with NCI-H226 lung, 91.8%; in the test on NCI-H322M lung it was 107%; in the test on HOP-62 NSCLC it was 89.2%; with NCI-H460 lung it was 102%; in the test with HOP-92 NSCLC, 64.7%. Also, the growth in the test on NCI-H522 lung was 90.6%; with A549/ATCC NSCLC, 94.4%; in the test on 786-0 renal, 93.5%; in the test on COLO 205 colon, 110%; in the test with DU-145 prostate, 97.6%; in the test with MALME-3M melanoma, 95.9%. Moreover, the growth is 107% in the test on MDA-MB-231 breast; 94.3% in the test with SF-268 CNS; 98.3% in the test with SF-295 CNS; 92% in the test with SF-539 CNS; 103% in the test with UACC-257 melanoma; 105% in the test on M14 melanoma.

Regarding `CC(C)CN(C(=O)c1ccc(Cl)cc1)c1c(N)n(CC(C)C)c(=O)[nH]c1=O`, the growth with NCI-H23 lung is 95.8%; with NCI-H226 lung, 98.7%; in the test on NCI-H322M lung, 103%; in the test with HOP-62 NSCLC, 90.6%; in the test on NCI-H460 lung, 88.4%; with HOP-92 NSCLC, 80.6%. The growth in the test with NCI-H522 lung was 98.8%; in the test on A549/ATCC NSCLC, 98.8%; with 786-0 renal it was 91.4%; with COLO 205 colon it was 122%; in the test with DU-145 prostate it was 112%; with K-562 leukemia, 103%. Besides, the growth in the test with MALME-3M melanoma was 102%; with MDA-MB-231 breast, 96.1%; in the test with SF-268 CNS it was 92.3%; in the test on SF-295 CNS, 84.7%; with SF-539 CNS, 43.7%; in the test with UACC-257 melanoma, 103%. In addition, the growth in the test with M14 melanoma was 109%.

In the case of `CNC(=O)c1c(NC(=O)c2ccc(C(C)C)cc2)sc2c(CN(C)C)c(O)ccc12`, the growth in the test with NCI-H23 lung is 101%; in the test on NCI-H226 lung it was 95.2%; in the test with NCI-H322M lung, 94.2%; in the test on HOP-62 NSCLC it was 98.9%; in the test with NCI-H460 lung, 38.7%; with HOP-92 NSCLC, 64.7%. The growth with NCI-H522 lung was 77.8%; in the test on A549/ATCC NSCLC, 115%; with 786-0 renal, 83.9%; in the test on COLO 205 colon it was 97.6%; in the test with DU-145 prostate, 97.4%; in the test on K-562 leukemia, -7.46% (active). In addition, the growth in the test with MALME-3M melanoma is 88.5%; in the test with MDA-MB-231 breast, 95%; with SF-268 CNS it was 90.8%; in the test with SF-295 CNS, 97.7%; in the test with SF-539 CNS it was 97.3%; in the test on UACC-257 melanoma it was 110%. Also, the growth with M14 melanoma was 86.8%.

Turning to `S=c1[nH]cccc1-c1nnc2n1Nc1nc3ccccc3cc1CS2`, the growth with NCI-H23 lung was 90.7%; in the test on NCI-H226 lung, 91.1%; in the test on NCI-H322M lung, 101%; with HOP-62 NSCLC it was 90.1%; in the test on NCI-H460 lung, 99.6%; in the test on HOP-92 NSCLC, 99.5%. Also, the growth with NCI-H522 lung was 89%; in the test on A549/ATCC NSCLC, 110%; with 786-0 renal, 100%; in the test with COLO 205 colon, 111%; in the test on DU-145 prostate, 120%; in the test with K-562 leukemia, 99.5%. Further, the growth is 97.1% in the test on MALME-3M melanoma; 92.9% with MDA-MB-231 breast; 101% in the test with SF-268 CNS; 112% in the test with SF-295 CNS; 96.1% in the test with SF-539 CNS; 110% in the test on UACC-257 melanoma. Moreover, the growth in the test on M14 melanoma was 101%.

On to `CCC(C)N(CCNc1cc(OC)cc2cccnc12)CCC(C)C` (stereo not given), for which the growth was 71.7% with NCI-H23 lung; 88% in the test with NCI-H226 lung; 111% in the test on NCI-H322M lung; 62.4% in the test with HOP-62 NSCLC; 78.3% in the test with NCI-H460 lung; 87.9% in the test on HOP-92 NSCLC. Besides, the growth in the test on NCI-H522 lung was 50%; with A549/ATCC NSCLC, 61.6%; in the test with 786-0 renal, 95.7%; in the test with COLO 205 colon it was 68.3%; in the test with DU-145 prostate it was 95.6%; in the test on K-562 leukemia, 83.2%. Further, the growth in the test with MALME-3M melanoma was 121%; in the test with MDA-MB-231 breast, 84.5%; in the test with SF-268 CNS, 78.6%; with SF-295 CNS, 97%; in the test on SF-539 CNS it was 101%; in the test with UACC-257 melanoma, 87.3%. For the same compound, the growth in the test on M14 melanoma is 82.4%.

For `CC(=O)OCCCCCNc1ccccc1`, the growth with NCI-H23 lung is 101%; in the test with NCI-H226 lung, 104%; in the test on NCI-H322M lung, 106%; in the test with HOP-62 NSCLC it was 102%; in the test on NCI-H460 lung, 118%; in the test with HOP-92 NSCLC, 109%. In addition, the growth is 95.1% in the test with NCI-H522 lung; 101% in the test with A549/ATCC NSCLC; 101% with 786-0 renal; 107% in the test with COLO 205 colon; 106% in the test on DU-145 prostate; 103% in the test on MALME-3M melanoma. For the same compound, the growth in the test with MDA-MB-231 breast was 98%; in the test with RXF 393 renal, 123%; in the test with SF-268 CNS it was 99.4%; in the test on SF-295 CNS it was 110%; in the test on SF-539 CNS, 94.2%; in the test with UACC-257 melanoma, 110%. Further, the growth in the test on M14 melanoma was 113%.
